Assay [1] is described as follows: BSK_SAg_PBMCCytotoxicity: PBMC Cytotoxicity Assessment in the BioMAP Diversity Plus: SAg Assay (AID 2283093).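 For AC50: PBMC superantigen activated with SEB plus TSST-1 one hour after compound addition.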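 Note: PBMC viability measured as Alamar Blue reduction fluorescence at 546/580 nm; fitted both ways against DMSO so a hit may be loss or gain of signal.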 The note with it: primary human HUVEC with PBMC. In short, it runs like this: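 Alamar Blue reduction (6 h, 546/580 nm) reports PBMC cytotoxicity after 90 h superantigen activation (SEB, TSST-1; 20 ng/mL final each) with 1 h compound pre-treatment. Gain or loss of signal fitted versus DMSO.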

Read-out in assay [2]: Interleukin-8 (IL8), CXCL8 (gene 3576)
Nature of the assay: BSK_SAg_IL8: BioMAP Diversity Plus: SAg Assay for Interleukin-8 (IL8) Biomarker Activity (AID 2283094). The note with it: primary human HUVEC with PBMC; actives raise or lower the signal. Summed up: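 ELISA readout of IL-8 from a superantigen-activated endothelial/PBMC primary human co-culture, taken 24 h post-dosing and fitted in both directions against DMSO; parallel SRB total-protein staining flags overt cytotoxicity.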

Assay [3] is described as follows: BSK_SAg_Proliferation: Cell Proliferation Assessment in the BioMAP Diversity Plus: SAg Assay (AID 2283095).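 Note: relative cell number as total protein by SRB absorbance in sub-confluent culture.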 The note with it: primary human HUVEC with PBMC. Summed up:
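Relative cell number in the endothelial cell/PBMC co-culture was quantified at 96 h by SRB staining (0.1% SRB, 10% TCA fixation, read at 560 nm). Curves were fitted in both directions relative to DMSO baseline.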

Assay [4] in a line: BSK_SAg_SRB: Viability Assessment in the BioMAP Diversity Plus: SAg Assay (AID 2283096).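 Note: cells read one day after compound addition; hits may be either gain or loss of signal compared with DMSO.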 The note with it: primary human HUVEC with PBMC. Summed up:
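This overt-cytotoxicity endpoint quantifies protein in human endothelial/PBMC co-cultures at 24 h using SRB absorbance (560 nm) after trichloroacetic acid fixation. Values reflect signal change from the DMSO negative control, fitted bidirectionally.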

The target in assay [5] is human CYP2D6, CYP2D6 (gene 1565) (UniProt P10635). Nature of the assay: NVS_ADME_hCYP2D6: NovaScreen (NVS) CYP450-related Enzyme Activity (ADME) Assay for human CYP2D6 (AID 2283107; active = hit-call score of the fitted dose curve at least 0.9, where 1 is the maximum). Summed up: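 Biochemical fluorescence assay, insect-cell-derived enzyme. Read at 1 h; inhibition taken from loss of signal against acetonitrile. Screened at 10 uM in duplicate, with concentration series for actives.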
Chain of human CYP2D6, CYP2D6 (gene 1565) (P10635 whole entry, looked up): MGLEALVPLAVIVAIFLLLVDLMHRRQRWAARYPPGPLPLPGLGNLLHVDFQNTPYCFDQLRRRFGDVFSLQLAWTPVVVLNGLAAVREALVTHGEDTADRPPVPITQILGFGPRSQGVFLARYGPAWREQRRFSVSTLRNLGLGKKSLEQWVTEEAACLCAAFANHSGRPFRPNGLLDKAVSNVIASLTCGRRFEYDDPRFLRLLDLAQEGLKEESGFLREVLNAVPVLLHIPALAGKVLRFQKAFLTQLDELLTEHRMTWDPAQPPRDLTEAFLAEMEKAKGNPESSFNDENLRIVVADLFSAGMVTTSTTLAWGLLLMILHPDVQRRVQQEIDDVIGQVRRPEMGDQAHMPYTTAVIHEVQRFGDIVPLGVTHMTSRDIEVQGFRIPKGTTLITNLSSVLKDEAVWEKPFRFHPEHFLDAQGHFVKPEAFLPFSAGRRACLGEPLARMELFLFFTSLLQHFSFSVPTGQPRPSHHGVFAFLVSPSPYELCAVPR

Activity calls are given as the source filed them. Rule for the calls, unless noted: active = hit-call score of the fitted dose curve at least 0.9, where 1 is the maximum; inactive = score below 0.9.

For orientation: AC50 means the midpoint of the concentration-response curve, whichever way the signal moves. `CC/C(=C(/CC)c1ccc(O)cc1)c1ccc(O)cc1`: the AC50 in assay [1] is 29.1 µM (active); in assay [2], 13.4 µM (active); in assay [3], 11.8 µM (active); in assay [4], 23.1 µM (active).

As to `O=C(O)Cn1c(=O)n(Cc2ccc(Br)cc2F)c(=O)c2ccc(Cl)cc21`, the outcome in assay [1], in assay [2], in assay [3] and in assay [4] was inactive.

With `CN1C(=O)CC[C@H]1c1cccnc1`, the result in assay [1], in assay [2], in assay [3] and in assay [4] was inactive.

In the case of `COc1cccc([C@H](O)C2CCN(CCc3ccc(F)cc3)CC2)c1OC`, the result in assay [1], in assay [2], in assay [3] and in assay [4] was inactive. Moreover, the AC50 in assay [5] is 5.29 µM (active).

On to `O=CCCCC=O`, for which the values for the AC50 in assay [1] and in assay [3] were 20.6 µM (active) and 32.8 µM (active), respectively. Also, the outcome in assay [2] and in assay [4] was inactive.

Take `O=C1O[C@H]([C@@H](O)CO)C(O)=C1O`: the outcome in assay [1], in assay [2], in assay [3] and in assay [4] was inactive.

With `CCN(CC)C(=O)c1cc(S(=O)(=O)Cc2ccccc2)c(N2CCC(c3ccccc3)CC2)cc1N(CC)CCN(C)C`, the AC50 was 6.84 µM (active) in assay [1]; 5.2 µM (active) in assay [2]; 5.1 µM (active) in assay [3]; 12.7 µM (active) in assay [4]; 5.11 µM (active) in assay [5].

Take `O=C(Nc1ccc(Cl)cc1)Nc1ccc(Cl)c(Cl)c1`: the AC50 in assay [1] is 2.72 µM (active); in assay [2] it was 2.29 µM (active); in assay [3] it was 1.79 µM (active); in assay [4], 2.28 µM (active).

Turning to `Oc1ccc2ccccc2c1`, the outcome in assay [1], in assay [2], in assay [3] and in assay [4] was inactive.

Consider `Cc1cccc2ccccc12`, for which the result in assay [1], in assay [2], in assay [3] and in assay [4] was inactive.

In the case of `Cc1occc1C(=O)Nc1ccc(C(=O)N2CCC(F)(F)/C(=C\C(=O)N3CCC(N4CCCCC4)CC3)c3ccccc32)cc1`, the outcome in assay [1], in assay [2], in assay [3] and in assay [4] was inactive. Also, the AC50 in assay [5] is 1.77 µM (active).

The values are drawn from PubChem BioAssay (EPA / NIEHS).
